In the supplement of paper PMC8728848:
This is one part of a sample in which the strongest signals are shown more often than they occur.

Columns and labels:
Test in all cases: glycan array binding signal (z-score within array); higher = stronger binding
Conditions in all cases: glycan notation: IUPAC condensed, linker removed
[1] = molecular target: Fuc(a1-2)Gal(b1-3)GlcNAc(b1-2)Man(a1-3)[Fuc(a1-2)Gal(b1-3)GlcNAc(b1-2)Man(a1-6)]Man(b1-4)GlcNAc(b1-4)[Fuc(a1-6)]GlcNAc
Method in brief: (§1)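 Arrays were curated from the Consortium for Functional Glycomics database, 3228 in total, and kept only where the protein sequence was available. Binding is expressed as a within-array Z-score. This score was averaged across arrays of the same protein sequence at different concentrations or buffers and across linkers, and negative values can be read as non-binding.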

[2] = molecular target: Fuc(a1-2)Gal(b1-3)[Fuc(a1-4)]GlcNAc(b1-2)Man(a1-3)[Fuc(a1-2)Gal(b1-3)[Fuc(a1-4)]GlcNAc(b1-2)Man(a1-3)]Man(b1-4)GlcNAc(b1-4)GlcNAc
Method in brief: as §1

Fuc(a1-2)Gal(b1-4)Glc = molecular target: Fuc(a1-2)Gal(b1-4)Glc
Method in brief: as §1

[3] = molecular target: Fuc(a1-2)Gal(b1-4)GlcNAc(b1-3)GalNAc
Method in brief: as §1

Fuc(a1-2)Gal6S(b1-4)Glc = molecular target: Fuc(a1-2)Gal6S(b1-4)Glc
Method in brief: as §1

[4] = molecular target: Fuc(a1-2)Gal6S(b1-4)Glc6S
Method in brief: as §1

[5] = molecular target: Fuc(a1-2)[GalNAc(a1-3)]Gal(b1-4)GlcNAc(b1-3)GalNAc
Method in brief: as §1

[6] = molecular target: Fuc(a1-3)[Gal(b1-4)]GlcNAc(b1-6)GalNAc
Method in brief: as §1

[7] = molecular target: Fuc(a1-3)[Gal3S(b1-4)]GlcNAc6S
Method in brief: as §1

[8] = molecular target: Gal(a1-3)Gal(b1-3)GlcNAc(b1-3)GalNAc
Method in brief: as §1

[9] = molecular target: Gal(a1-3)Gal(b1-3)[Fuc(a1-4)]GlcNAc(b1-2)Man(a1-3)[Gal(a1-3)Gal(b1-3)[Fuc(a1-4)]GlcNAc(b1-2)Man(a1-6)]Man(b1-4)GlcNAc(b1-4)GlcNAc
Method in brief: as §1

[10] = molecular target: Gal(a1-3)Gal(b1-4)GlcNAc(b1-3)GalNAc
Method in brief: as §1

Gal(a1-4)Gal(b1-4)GlcNAc = molecular target: Gal(a1-4)Gal(b1-4)GlcNAc
Method in brief: as §1

[11] = molecular target: Gal(a1-4)Gal(b1-4)GlcNAc(b1-3)Gal(b1-4)Glc
Method in brief: as §1

[12] = molecular target: Gal(b1-3)[Fuc(a1-4)]GlcNAc(b1-2)Man
Method in brief: as §1

[13] = molecular target: Gal(b1-3)[Fuc(a1-4)]GlcNAc(b1-2)Man(a1-3)[Gal(b1-3)[Fuc(a1-4)]GlcNAc(b1-2)Man(a1-6)]Man(b1-4)GlcNAc(b1-4)[Fuc(a1-6)]GlcNAc
Method in brief: as §1

[14] = molecular target: Gal(b1-4)GalNAc(a1-3)[Fuc(a1-2)]Gal(b1-4)GlcNAc
Method in brief: as §1

Gal(b1-4)GlcNAc = molecular target: Gal(b1-4)GlcNAc
Method in brief: as §1

[15] = molecular target: Gal(b1-4)GlcNAc(a1-6)Gal(b1-4)GlcNAc
Method in brief: as §1

[16] = molecular target: Gal(b1-4)GlcNAc(b1-3)Gal(b1-4)GlcNAc(b1-3)Gal(b1-4)GlcNAc(b1-2)Man(a1-3)[Gal(b1-4)GlcNAc(b1-3)Gal(b1-4)GlcNAc(b1-3)Gal(b1-4)GlcNAc(b1-2)Man(a1-6)]Man(b1-4)GlcNAc(b1-4)[Fuc(a1-6)]GlcNAc
Method in brief: as §1

[17] = molecular target: Gal(b1-4)GlcNAc(b1-3)Gal(b1-4)GlcNAc(b1-3)Gal(b1-4)GlcNAc(b1-3)Gal(b1-4)GlcNAc(b1-2)Man(a1-3)[Gal(b1-4)GlcNAc(b1-3)Gal(b1-4)GlcNAc(b1-3)Gal(b1-4)GlcNAc(b1-3)Gal(b1-4)GlcNAc(b1-2)Man(a1-6)]Man(b1-4)GlcNAc(b1-4)[Fuc(a1-6)]GlcNAc
Method in brief: as §1

[18] = molecular target: Gal(b1-4)GlcNAc(b1-3)Gal(b1-4)GlcNAc(b1-3)[Gal(b1-4)GlcNAc(b1-3)Gal(b1-4)GlcNAc(b1-6)]GalNAc
Method in brief: as §1

[19] = molecular target: Gal3S(b1-3)[Fuc(a1-4)]GlcNAc
Method in brief: as §1

Gal3S(b1-4)Glc = molecular target: Gal3S(b1-4)Glc
Method in brief: as §1

Gal3S6S(b1-4)GlcNAc6S = molecular target: Gal3S6S(b1-4)GlcNAc6S
Method in brief: as §1

[20] = molecular target: GalNAc(b1-4)GlcNAc(b1-2)Man(a1-3)[GalNAc(b1-4)GlcNAc(b1-2)Man(a1-6)]Man(b1-4)GlcNAc(b1-4)GlcNAc
Method in brief: as §1

GalNAc(b1-4)GlcNAc6S = molecular target: GalNAc(b1-4)GlcNAc6S
Method in brief: as §1

[21] = molecular target: GlcNAc(a1-4)Gal(b1-4)GalNAc
Method in brief: as §1

[22] = molecular target: GlcNAc(a1-4)Gal(b1-4)GlcNAc(b1-3)Gal(b1-4)[Fuc(a1-3)]GlcNAc(b1-3)Gal(b1-4)[Fuc(a1-3)]GlcNAc
Method in brief: as §1

[23] = molecular target: GlcNAc(b1-2)[GlcNAc(b1-4)]Man(a1-3)[GlcNAc(b1-4)][GlcNAc(b1-2)[GlcNAc(b1-6)]Man(a1-6)]Man(b1-4)GlcNAc(b1-4)GlcNAc
Method in brief: as §1

[24] = molecular target: GlcNAc(b1-2)[GlcNAc(b1-6)]Man(a1-6)[GlcNAc(b1-4)][GlcNAc(b1-2)Man(a1-3)]Man(b1-4)GlcNAc(b1-4)GlcNAc
Method in brief: as §1

GlcNAc(b1-3)Fuc = molecular target: GlcNAc(b1-3)Fuc
Method in brief: as §1

GlcNAc(b1-3)Gal = molecular target: GlcNAc(b1-3)Gal
Method in brief: as §1

[25] = molecular target: GlcNAc(b1-3)Gal(b1-4)GlcNAc(b1-3)Gal(b1-4)GlcNAc(b1-2)Man(a1-3)[GlcNAc(b1-3)Gal(b1-4)GlcNAc(b1-3)Gal(b1-4)GlcNAc(b1-2)Man(a1-6)]Man(b1-4)GlcNAc(b1-4)[Fuc(a1-6)]GlcNAc
Method in brief: as §1

[26] = molecular target: GlcNAc(b1-3)Gal(b1-4)GlcNAc(b1-3)Gal(b1-4)GlcNAc(b1-3)Gal(b1-4)GlcNAc(b1-2)Man(a1-3)[GlcNAc(b1-3)Gal(b1-4)GlcNAc(b1-3)Gal(b1-4)GlcNAc(b1-3)Gal(b1-4)GlcNAc(b1-2)Man(a1-6)]Man(b1-4)GlcNAc(b1-4)[Fuc(a1-6)]GlcNAc
Method in brief: as §1

Kdn(a2-3)Gal(b1-4)Glc = molecular target: Kdn(a2-3)Gal(b1-4)Glc
Method in brief: as §1

[27] = molecular target: Man(a1-2)Man(a1-3)[Man(a1-2)Man(a1-6)]Man
Method in brief: as §1

[28] = molecular target: Neu5Ac(a2-3)Gal(b1-3)GlcNAc(b1-2)Man(a1-3)[Neu5Ac(a2-3)Gal(b1-3)GlcNAc(b1-2)Man(a1-6)]Man(b1-4)GlcNAc(b1-4)GlcNAc
Method in brief: as §1

[29] = molecular target: Neu5Ac(a2-3)Gal(b1-3)GlcNAc(b1-3)Gal(b1-3)GlcNAc
Method in brief: as §1

[30] = molecular target: Neu5Ac(a2-3)Gal(b1-3)GlcNAc(b1-3)GalNAc
Method in brief: as §1

[31] = molecular target: Neu5Ac(a2-3)Gal(b1-4)GlcNAc(b1-2)Man
Method in brief: as §1

[32] = molecular target: Neu5Ac(a2-3)Gal(b1-4)GlcNAc(b1-3)Gal(b1-3)GlcNAc
Method in brief: as §1

[33] = molecular target: Neu5Ac(a2-3)Gal(b1-4)[Fuc(a1-3)]GlcNAc(b1-6)[Gal(b1-3)]GalNAc
Method in brief: as §1

[34] = molecular target: Neu5Ac(a2-3)Gal(b1-4)[Fuc(a1-3)]GlcNAc(b1-6)[Neu5Ac(a2-3)Gal(b1-3)]GalNAc
Method in brief: as §1

[35] = molecular target: Neu5Ac(a2-3)[GalNAc(b1-4)]Gal(b1-4)GlcNAc(b1-3)GalNAc
Method in brief: as §1

Neu5Ac(a2-6)Gal(b1-4)Glc = molecular target: Neu5Ac(a2-6)Gal(b1-4)Glc
Method in brief: as §1

[36] = molecular target: Neu5Ac(a2-6)Gal(b1-4)GlcNAc(b1-6)GalNAc
Method in brief: as §1

[37] = molecular target: Neu5Ac9Ac(a2-3)Gal(b1-3)GlcNAc
Method in brief: as §1

[38] = molecular target: Neu5Ac9Ac(a2-3)Gal(b1-4)GlcNAc
Method in brief: as §1

[39] = molecular target: Neu5Gc(a2-8)Neu5Gc(a2-6)Gal(b1-4)GlcNAc
Method in brief: as §1

B1: FGF1 (Homo sapiens), P05230 (protein)
chain: MAEGEITTFTALTEKFNLPPGNYKKPKLLYSNGGHFLRILPDGTVDGTRDRSDQHIQLQLSAESVGEVYIKSTETGQYLAMTDGLLYGSQTPNEECLFLERLEENHYNTYISKHAEKNWFVGLKKNGSCKRGPRTHYGQAILFLPLPASSED
glycan array binding signal (z-score) [1]: 0.366 | glycan array binding signal (z-score) [2]: 2.84 | glycan array binding signal (z-score) (Fuc(a1-2)Gal(b1-4)Glc): -0.358 | glycan array binding signal (z-score) [3]: 1.33 | glycan array binding signal (z-score) (Fuc(a1-2)Gal6S(b1-4)Glc): 0.397 | glycan array binding signal (z-score) [4]: 0.797 | glycan array binding signal (z-score) [5]: -0.242 | glycan array binding signal (z-score) [6]: 1.04 | glycan array binding signal (z-score) [7]: 1.09 | glycan array binding signal (z-score) [8]: 0.646 | glycan array binding signal (z-score) [9]: 3.56 | glycan array binding signal (z-score) [10]: -0.582 | glycan array binding signal (z-score) (Gal(a1-4)Gal(b1-4)GlcNAc): 0.333 | glycan array binding signal (z-score) [11]: 0.423 | glycan array binding signal (z-score) [12]: 3.59 | glycan array binding signal (z-score) [13]: 3.02 | glycan array binding signal (z-score) [14]: -0.949 | glycan array binding signal (z-score) (Gal(b1-4)GlcNAc): -0.031 | glycan array binding signal (z-score) [15]: -0.827 | glycan array binding signal (z-score) [16]: 2.98 | glycan array binding signal (z-score) [17]: 1.05 | glycan array binding signal (z-score) [18]: 1.64 | glycan array binding signal (z-score) [19]: 3.14 | glycan array binding signal (z-score) (Gal3S(b1-4)Glc): -0.046 | glycan array binding signal (z-score) (Gal3S6S(b1-4)GlcNAc6S): 1.04 | glycan array binding signal (z-score) [20]: 6.98 | glycan array binding signal (z-score) (GalNAc(b1-4)GlcNAc6S): -0.848 | glycan array binding signal (z-score) [21]: 0.705 | glycan array binding signal (z-score) [22]: 1.24 | glycan array binding signal (z-score) [23]: -0.751 | glycan array binding signal (z-score) [24]: -0.832 | glycan array binding signal (z-score) (GlcNAc(b1-3)Fuc): 0.25 | glycan array binding signal (z-score) (GlcNAc(b1-3)Gal): -0.782 | glycan array binding signal (z-score) [25]: -0.417 | glycan array binding signal (z-score) [26]: 1.12 | glycan array binding signal (z-score) (Kdn(a2-3)Gal(b1-4)Glc): 3.53 | glycan array binding signal (z-score) [27]: -0.916 | glycan array binding signal (z-score) [28]: 4.88 | glycan array binding signal (z-score) [29]: -0.881 | glycan array binding signal (z-score) [30]: -0.187 | glycan array binding signal (z-score) [31]: 5.56 | glycan array binding signal (z-score) [32]: -0.884 | glycan array binding signal (z-score) [33]: 0.146 | glycan array binding signal (z-score) [34]: 0.465 | glycan array binding signal (z-score) [35]: -0.27 | glycan array binding signal (z-score) (Neu5Ac(a2-6)Gal(b1-4)Glc): 0.536 | glycan array binding signal (z-score) [36]: 4.24 | glycan array binding signal (z-score) [37]: 1.47 | glycan array binding signal (z-score) [38]: -0.689 | glycan array binding signal (z-score) [39]: -0.059
